Experimental findings from PubChem BioAssay AID1645882 (National Center for Advancing Translational Sciences (NCATS), 2021) are described below.

Each structure is given as a SMILES string. Where “and” joins values, the source holds several entries; their conditions need not be identical. Equal entries are not always repeated. Out of some 16,000 compounds screened, about 120 (0.75%) were called active. Not shown: some 4% with an inconclusive outcome. Calls come from the whole dose curve; as a rule, active = well fitted inhibition curve with a large enough effect; inconclusive = small, poorly fitted or top-dose-only effect; inactive = no such curve, though single readings can be large or run the other way. The entries come from a sample that favours actives as a whole. Where a call stands in place of a potency, no number is given. Some compounds were tested as several samples or in several runs, with calls that do not always agree.
Potency is the fitted concentration of half-maximal effect.

Sequence of Rap guanine nucleotide exchange factor 3 (Homo sapiens) (O95398 whole entry, looked up): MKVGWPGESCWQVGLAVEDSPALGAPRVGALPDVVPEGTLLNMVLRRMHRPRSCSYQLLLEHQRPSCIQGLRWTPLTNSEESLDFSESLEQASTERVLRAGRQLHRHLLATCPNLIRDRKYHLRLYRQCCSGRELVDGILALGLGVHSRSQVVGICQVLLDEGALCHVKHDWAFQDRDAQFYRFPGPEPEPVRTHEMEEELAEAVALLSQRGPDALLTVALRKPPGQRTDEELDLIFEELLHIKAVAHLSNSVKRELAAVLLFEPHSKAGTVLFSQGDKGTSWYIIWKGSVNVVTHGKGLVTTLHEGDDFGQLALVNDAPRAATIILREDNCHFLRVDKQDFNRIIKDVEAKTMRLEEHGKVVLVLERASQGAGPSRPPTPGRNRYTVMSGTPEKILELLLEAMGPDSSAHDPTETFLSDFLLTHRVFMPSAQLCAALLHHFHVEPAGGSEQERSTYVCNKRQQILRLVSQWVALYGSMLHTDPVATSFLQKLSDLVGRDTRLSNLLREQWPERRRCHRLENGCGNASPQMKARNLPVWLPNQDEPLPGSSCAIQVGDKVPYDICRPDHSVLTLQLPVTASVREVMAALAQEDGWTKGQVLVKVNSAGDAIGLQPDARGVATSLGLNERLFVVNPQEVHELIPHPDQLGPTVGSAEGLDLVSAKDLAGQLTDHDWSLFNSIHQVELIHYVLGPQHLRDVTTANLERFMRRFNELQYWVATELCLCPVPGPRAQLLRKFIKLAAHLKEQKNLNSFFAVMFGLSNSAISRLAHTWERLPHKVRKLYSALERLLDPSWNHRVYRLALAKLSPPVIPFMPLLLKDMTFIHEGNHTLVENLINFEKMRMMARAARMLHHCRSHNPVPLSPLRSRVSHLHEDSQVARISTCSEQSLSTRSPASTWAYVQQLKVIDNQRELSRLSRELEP

The experiment has as its target Rap guanine nucleotide exchange factor 3 (Homo sapiens) (UniProt O95398). As to the kind of experiment: Validation qHTS for antagonist of cAMP-regulated guanine nucleotide exchange factor 3 (EPAC1). Note: nearly all actives have a fitted effect of over 75% in size. The following applies: EPAC1 Rap1B-BODIPY-GDP exchange, fluorescence; series mostly up to 150 µM. The gist of the method:
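Nucleotide exchange followed as fluorescence loss when BODIPY-GDP leaves Rap1B (480 nm excitation, 540 nm emission), read at 5 min intervals over 30 min. Reaction: 100 nM EPAC1, 250 nM RAP1B-BODIPY-GDP, 50 uM GDP; ATA and DMSO define normalization.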
For orientation: Quantitative high-throughput screening tests each substance at several concentrations.
For the molecule `CCCCCCCC/C=C\C/C=C\C/C=C\CCCC(=O)O`, the activity change, negative = inhibition was 9.96% [at 15.3 µM] (inactive).
Take `Cc1ccc(C(=O)Nc2ccc(S(=O)(=O)O)c3cc(S(=O)(=O)O)cc(S(=O)(=O)O)c23)cc1NC(=O)c1cccc(NC(=O)Nc2cccc(C(=O)Nc3cc(C(=O)Nc4ccc(S(=O)(=O)O)c5cc(S(=O)(=O)O)cc(S(=O)(=O)O)c45)ccc3C)c2)c1`: the activity change, negative = inhibition is -22% [at 75.8 µM] (inactive).
`CC1(C)CC2/C(CO)=C/C=C/[C@](C)(O)CC[C@]21O` (stereo partly specified): the Potency result was “inactive”.
On the same count and under the same terms, with `CC(C)C[C@@H](CO)N1CCN(CCc2ccccc2)CCC1=O` the entry was “inactive”.
Take `Cc1c(C)c2c(c(C)c1O)CC[C@@](C)(CCC[C@H](C)CCC[C@H](C)CCCC(C)C)O2`: the Potency result was “inactive”.
In the case of `O=C[C@H](O)[C@@H](O)[C@H](O[C@H]1O[C@H](CO)[C@@H](O[C@H]2O[C@H](CO)[C@@H](O)[C@H](O)[C@H]2O)[C@H](O)[C@H]1O)[C@H](O)CO`, the Potency entry is “inactive”.
Take `O=C(/C=C/c1ccc(O)c(O)c1)OCCc1ccccc1`: the Potency entry was “inactive”.
Turning to `COc1ccc2c(c1OC)C(=O)O[C@H]2C1c2c(cc3c(c2OC)OCO3)CCN1C` (stereo partly specified), the Potency result was “inactive”.
Still for that read-out and setting: with `O=C1Nc2ccc(I)cc2/C1=C/c1cc(Br)c(O)c(Br)c1` the figure was 89.1 µM (active) and 79.4 µM (active) and inactive; with `CC(NNC(=O)c1ccccc1)c1ccccc1` (stereo unspecified), “inactive”; with `OCCN1CCN(CCCN2c3ccccc3Sc3ccc(Cl)cc32)CC1`, “inactive”.
Regarding `Cc1c(S(=O)(=O)O)oc2c1C(=O)C(=O)c1c-2ccc2c1CCCC2(C)C`, the Potency was 100 µM (active).
On to `O=C(NCC1Cc2cccc(-c3cnccn3)c2O1)c1ccc2c(c1)OCCO2` (stereo unspecified), for which the Potency result was “inactive”.
For the molecule `C[C@H](NC(=O)/C(C#N)=C/c1ccc(O)c(O)c1)c1ccccc1`, the Potency was 89.1 µM (active) and inactive.
In the case of `C[C@@H]1NC(=O)OC1c1ccco1` (stereo partly specified), the Potency result was “inactive”.
On to `CC(C)C[C@@H](CO)N1CCN(Cc2ccccc2)CCC1=O`, for which the Potency entry is “inactive”.
On to `Oc1c(Cl)cc(Cl)c(Cl)c1Cc1c(O)c(Cl)cc(Cl)c1Cl`, for which the Potency was 56.2 µM (active) and inactive.
Consider `CCc1ccc(CCOc2ccc(CC3SC(=O)NC3=O)cc2)nc1` (stereo unspecified), for which the Potency entry was “inactive”.
As for `c1ccc2c(N3CCCCCC3)nc(CN3CCCCC3c3nccs3)nc2c1` (stereo unspecified), the Potency entry was “inactive”.
Still for that read-out and setting: with `CS(=O)(=O)Nc1cccc(-c2nccc(NCc3cccs3)n2)c1` the entry was “inactive”.
Still for that read-out and setting: with `CN(C)c1ccc(/C=C/c2ccnc3c2ccc2ccccc23)cc1` the entry was “inactive”.
In the case of `COc1cccc(-c2oc3ccccc3c(=O)c2O)c1`, the Potency entry is “inactive”.
As for `NCCC(=O)N[C@H](Cc1cnc[nH]1)C(=O)O`, the Potency entry is “inactive”.
With `Cc1nc(N=Nc2ccc(C(=O)O)cc2)c(COP(=O)(O)O)c(C=O)c1O`, the Potency entry is “inactive”.
Take `COc1cc(OC)c(OC)cc1CN1CCC(n2cc(C(=O)N3CCCCC3)nn2)CC1`: the Potency entry was “inactive”.
With `O=c1c(O)c(-c2ccc(O)cc2O)oc2cc(O)cc(O)c12`, the Potency entry was “inactive”.
On to `COc1cc2c(cc1OC)CN(C(=O)[C@@H]1C[C@H](NCc3cn(C)c4ccccc34)CN1C1Cc3ccccc3C1)CC2`, for which the Potency entry is “inactive”.
Consider `O=C(O)/C=C/c1ccc(O)c(O)c1`, for which the Potency result is “inactive”.
Same read-out and setting: with `Cc1ccc2c(Cl)cc(Cl)c(O)c2n1` the entry was “inactive”.
On to `CN1[C@@H]2CCC[C@@H]1CC(NC(=O)c1nn(C)c3ccccc13)C2` (stereo partly specified), for which the Potency result was “inactive”.
With `O=C(OC1Cc2c(O)cc(O)cc2OC1c1cc(O)c(O)c(O)c1-c1c(C2Oc3cc(O)cc(O)c3CC2OC(=O)c2cc(O)c(O)c(O)c2)cc(O)c(O)c1O)c1cc(O)c(O)c(O)c1` (stereo unspecified), the Potency was 63.1 µM (active).
Turning to `CC1CN(CC(=O)NCCc2ccncc2)Cc2ccccc2O1` (stereo unspecified), the Potency entry is “inactive”.
Take `N#C/C(=C\c1ccc(O)c(O)c1)C(=O)NCCCc1ccccc1`: the Potency was 63.1 µM (active) and inactive.
`N#CC[C@H](Cc1ccccc1)N1CCN(Cc2ccccc2)CCC1=O`: the Potency entry is “inactive”.
With `Cc1ccc2c(/C=C/c3ccc(N(C)C)cc3)ccnc2c1C`, the Potency entry is “inactive”.
`Cc1nc(N=Nc2ccc(S(=O)(=O)O)cc2S(=O)(=O)O)c(COP(=O)(O)O)c(C=O)c1O`: the Potency entry was “inactive and 12.6 µM (active)”.
As to `C=C1c2cccc(O)c2C(O)=C2C(=O)[C@]3(O)C(O)=C(C(N)=O)C(=O)[C@@H](N(C)C)[C@@H]3[C@@H](O)[C@H]12`, the Potency was 31.6 µM (active).
For the molecule `O=c1c(-c2ccc(Cl)cc2)nc2cnc(N3CCNCC3)nc2n1CCc1ccccc1`, the Potency entry is “inactive”.
In the case of `O=c1c(O)c(-c2ccccc2)oc2cc(O)cc(O)c12`, the Potency result was “inactive”.
The same measure, in the same setting: with `O=C(OC[C@H]1O[C@@H](OC(=O)c2cc(O)c(O)c(OC(=O)c3cc(O)c(O)c(O)c3)c2)[C@H](OC(=O)c2cc(O)c(O)c(OC(=O)c3cc(O)c(O)c(O)c3)c2)[C@@H](OC(=O)c2cc(O)c(O)c(OC(=O)c3cc(O)c(O)c(O)c3)c2)[C@@H]1OC(=O)c1cc(O)c(O)c(OC(=O)c2cc(O)c(O)c(O)c2)c1)c1cc(O)c(O)c(OC(=O)c2cc(O)c(O)c(O)c2)c1` the figure was 11.2 µM (active); with `COc1ccccc1CCNc1ncnc2sc(C(=O)N3CCCCC3)c(C)c12`, “inactive”; with `Cc1cc2ccccc2c[n+]1CC(=O)c1ccc(F)cc1`, “inactive”.
In the case of `N[C@@H](Cc1ccc(O)c(O)c1)C(=O)O`, the Potency entry is “inactive”.
Take `O=C(O)c1c2ccccc2cc2ccccc12`: the Potency entry was “inactive”.
Take `COc1ccc(-c2coc3cc(O)cc(O)c3c2=O)cc1`: the Potency result is “inactive”.
As for `CC(=O)CC(c1ccccc1)c1c(O)c2ccccc2oc1=O` (stereo unspecified), the Potency entry was “inactive”.
For the molecule `CC1CC[C@@]2(C(=O)O)CCC3(C)C(=CCC4[C@]5(C)CC(O)C(O)[C@](C)(CO)C5C(O)C[C@@]43C)C2C1C` (stereo partly specified), the Potency result was “inactive”.
For `Cc1coc2c1C(=O)C(=O)c1c-2ccc2c1CCCC2(C)C`, the Potency entry is “inactive”.
On to `Cc1cc(=O)oc2c(O)c(O)ccc12`, for which the Potency entry was “inactive”.
As for `C(=C\c1ccncc1)/c1ccccc1`, the Potency entry was “inactive”.
With `Cc1cc2c(cc1C)N[C@]1(C[C@H]3CCCC(=O)N4CC[C@@H](C1)[C@@H]34)C(=NCc1ccccc1)N2`, the Potency entry was “inactive”.
Regarding `Cc1c(C(=O)N(C)Cc2cccc3ncccc23)cnn1-c1nccc(-c2ccccc2F)n1`, the Potency result was “inactive”.
Turning to `COc1ccc(-c2nc3cnc(N(C)C)nc3n(C)c2=O)cc1`, the Potency entry is “inactive”.
Still for that read-out and setting: the value for `O=c1c(O)c(-c2ccc(O)cc2)oc2cc(O)cc(O)c12` was “inactive”; that for `COc1ccc(-n2c(CNC(=O)c3ccccc3C(F)(F)F)nnc2SC)cc1` was “inactive”.
In the case of `COc1cccc(CN2Cc3cccc4c3[C@H](C=CC4)CC2=O)c1`, the Potency result was “inactive”.
`C=CC(C)(C)c1[nH]c2ccccc2c1C1=C(O)C(=O)C(c2c[nH]c3c(CC=C(C)C)cccc23)=C(O)C1=O`: the Potency was 56.2 µM (active).
Still for that read-out and setting: the value for `O=c1cc(-c2ccc(O)cc2)oc2cc(O)cc(O)c12` was “inactive”; that for `COc1cc(=O)n2c(c1C(=O)N(C)Cc1ccsc1)CCN(Cc1c(C)nc3sccn13)CC2` was “inactive”; that for `CC(C)=CCCC1(C)C=Cc2c(O)c3c(c(CC=C(C)C)c2O1)OC12C(=CCCC1C(C)(C)O[C@@]2(C/C=C(\C)C(=O)O)C(=O)O)C3=O` (stereo partly specified) was 89.1 µM (active).
Still for that read-out and setting: with `O=C1C=CC2=C3c4cc(O)c(O)cc4C[C@@]3(O)COC2=C1` the entry was “inactive”.
As for `COc1cc(O)c2c(=O)c(O)c(-c3ccc(O)c(O)c3)oc2c1`, the Potency result was “inactive”.
As to `O=c1cc(-c2ccc(O)c(O)c2)oc2cc(O)cc(O)c12`, the Potency was 50.1 µM (active) and 39.8 µM (active).
Turning to `Cc1nc(N=Nc2cc(S(=O)(=O)O)c3cc([N+](=O)[O-])cc(S(=O)(=O)O)c3c2)c(COP(=O)(O)O)c(C=O)c1O`, the Potency result is “inactive”.
In the case of `C[N+](C)(CCCCCC[N+](C)(C)CCCN1C(=O)c2ccccc2C1=O)CCCN1C(=O)c2ccccc2C1=O`, the Potency result was “inactive”.
On the same count and under the same terms, with `c1cncc(CNc2nc(-c3ccc4c(c3)OCO4)nc3ccccc23)c1` the entry was “inactive”; with `CC(N)C(=O)OC(C)(C)Cc1ccc(Cl)cc1` (stereo unspecified), “inactive”; with `O=c1cc(-c2ccc(O)cc2)oc2cc(O[C@H]3OC(CO)C(O)C(O)C3O)cc(O)c12` (stereo partly specified), “inactive”.
For the molecule `COC(=O)c1ccc(-c2cccc3c2OC(CNC(=O)c2ccc4c(c2)OCCO4)C3)nc1` (stereo unspecified), the Potency entry was “inactive”.
For the molecule `O=C(Oc1cc(OC(=O)c2ccccc2)c2c(c1)OC(c1ccc(OC(=O)c3ccccc3)c(OC(=O)c3ccccc3)c1)[C@@H](OC(=O)c1ccccc1)C2)c1ccccc1` (stereo partly specified), the Potency entry was “inactive”.
With `Cc1cccc2[nH]cc(/C=C3/C=Nc4ccccc43)c12`, the Potency entry was “inactive”.
Take `O=c1cc(-c2ccc(O)c(O)c2)oc2cccc(O)c12`: the Potency entry is “inactive”.
Regarding `O=c1oc2c(O)c(O)cc3c(=O)oc4c(O)c(O)cc1c4c23`, the Potency entry is “inactive and 25.1 µM (active)”.
On the same count and under the same terms, the value for `CCCc1c(OCCCCc2nn[nH]n2)ccc(C(C)=O)c1O` was “inactive”; that for `CC(=O)Oc1cc(OC(C)=O)c2c(c1)OC(c1ccc(OC(C)=O)c(OC(C)=O)c1)C(OC(C)=O)C2` (stereo unspecified) was “inactive”; that for `CN(C)c1ccc(/C=C/C=C/c2ccnc3ccccc23)cc1` was “inactive”.
On to `O=c1c(O)c(-c2ccc(O)c(O)c2)oc2cc(O)cc(O)c12`, for which the Potency entry was “inactive and 79.4 µM (active)”.
The same measure, in the same setting: with `FC(F)(F)c1ccccc1-c1cncnc1NCCc1cnc[nH]1` the entry was “inactive”; with `O=C(Nc1ccc(C(=O)Nc2ccc(C(=O)Nc3ccc(S(=O)(=O)O)c4cc(S(=O)(=O)O)cc(S(=O)(=O)O)c34)cc2)cc1)Nc1ccc(C(=O)Nc2ccc(C(=O)Nc3ccc(S(=O)(=O)O)c4cc(S(=O)(=O)O)cc(S(=O)(=O)O)c34)cc2)cc1`, 39.8 µM (active) and 8.91 µM (active); with `O=C(Nc1ccc([N+](=O)[O-])cc1Cl)c1cc(Cl)ccc1O`, “inactive”.
Take `CN(C)/N=N/c1nc[nH]c1C(N)=O`: the Potency entry is “inactive”.
As for `CN(C)C(=O)c1ccc(-c2ccc3ncnc(NC4CC4)c3c2)cc1`, the Potency result was “inactive”.
Consider `Nc1ncnc2c1nc(Br)n2C1OC2COP(=O)(O)O[C@@H]2C1O` (stereo partly specified), for which the Potency is 0.708 µM (active).
The same measure, in the same setting: with `O=C(O)c1cc(-c2ccccc2)nc2ccccc12` the entry was “inactive”; with `C=C1[C@@H](O)[C@H](CC(C)C)N(Cc2ccccc2Br)S1(=O)=O`, 89.1 µM (active); with `CCn1nc(C)cc1C(=O)N1CCC2(CC1)c1ccccc1[C@@H](NC(=O)c1cccnc1)[C@@H]2O`, “inactive”.
For `CC1O[C@@H](O[C@@H]2C(O)C[C@H](O[C@@H]3C(O)C[C@@H](OC4CC[C@@]5(C)C6CC(O)[C@@]7(C)C(C8=CC(=O)OC8)CC[C@@]7(O)C6CC[C@@H]5C4)OC3C)OC2C)CC(O)[C@H]1O` (stereo partly specified), the Potency entry was “inactive”.
Regarding `COc1cccc(Cn2c(=O)c(-c3ccc(F)c(F)c3)nc3cncnc32)c1`, the Potency entry is “inactive”.
With `O.O.O.O.O.O.O.O=S(=O)([O-])[O-].[Co+2]`, the Potency is 100 µM (active).
For `N#C/C(=C\c1ccc(O)c(O)c1)C(N)=O`, the Potency entry is “inactive”.
Regarding `C/C(N[C@@H]1CSCC1O)=C1/C(=O)CC2[C@@H]1C2(C)C` (stereo partly specified), the Potency result was “inactive”.
